Data: PubChem BioAssay (NCATS)
Results filed as inconclusive are left out. A number with no mark means an inactive call. Active and inactive are the calls of the source. Calls follow the shape of the dose curve; as a rule, active = well fitted inhibition curve with a large enough effect; inconclusive = small, poorly fitted or top-dose-only effect; inactive = flat fitted curve, though single readings scatter.

tested on: CRL-7250; experiment: Cytotoxic Profiling of Annotated Libraries Using Quantitative High-Throughput Screening (AID 1296008); conditions: Five cell lines viability, CellTiter-Glo ATP luminescence, 48-72 h; max response: stronger effect = lower value; also: nearly all actives have a fitted effect of over 60% in size
How it was run: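 Cytotoxicity was measured as CellTiter-Glo ATP luminescence, read after 10 min at room temperature. Compound treatment of the cells lasted 48 or 72 hr at 37 degrees Celsius in a qHTS format.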
% is scaled to controls: 0 for no effect and ±100 for the full control effect; potency is read from the fitted curve at half-maximal effect.

Row | Compound | Potency | max response [%] | outcome
1 | CN1CCC(NC(=O)c2cc(-c3c(O)cc(O)cc3Oc3ccc([N+](=O)[O-])cc3)on2)CC1 | 0.366 µM (active) |  | 
2 | COc1ccc(C[C@H]2COC(=O)[C@@H]2Cc2ccc(O[C@@H]3O[C@H](CO)[C@@H](O)[C@H](O)[C@H]3O)c(OC)c2)cc1OC | 0.893 µM (active) |  | 
3 | CCNC(=O)Nc1ccc(-c2nc3c(c(N4CCOCC4C)n2)CCN(C2COC2)C3)cc1 (stereo not given) | 0.206 µM (active) |  | 
4 | COc1cc2nc(C3CC3)nc(N3CCN(c4ccccc4OC)CC3)c2cc1OC |  | -2.72 | 
5 | CC(/C=C/C(=O)NO)=C\[C@@H](C)C(=O)c1ccc(N(C)C)cc1 | 2.91 µM (active) |  | 
6 | CN1CCN(c2ccc(Nc3cc(-c4cccc(-n5ccc6cc(C7CC7)cc(F)c6c5=O)c4CO)cn(C)c3=O)nc2)CC1 | 23.1 µM (active) |  | 
7 | CCc1cc(C(N)=O)ccc1-n1nc(C(C)C)c2c(-n3cnc(-c4cnn(C)c4)c3)ccnc21 | 4.11 µM (active) |  | 
8 | Cc1ccccc1C(C(=O)NC1CCCCC1)N(C(=O)Cn1cnc2ccccc21)c1cccc(F)c1 (stereo not given) |  | -31.4 | 
9 | Cc1cc(-c2nc(-c3ccc(OC(F)(F)F)cc3)no2)nn1Cc1ccnc(N2CCN(C3CC3)CC2)c1 | 0.0259 µM (active) |  | 
10 | COc1cc(O)cc(OC2OC(CO)C(O)C(O)C2O)c1 (stereo not given) |  | -0.834 | 
11 | C1=C/COCc2cc(ccc2OCCN2CCCC2)Nc2nccc(n2)-c2cccc(c2)COC/1 | 6.51 µM (active) |  | 
12 | FC(F)(F)c1ccc(/C=C/c2nc(COc3ccc(CCCCn4ccnn4)cc3)co2)cc1 | 0.0651 µM (active) |  | 
13 | COC(=O)N1CCC(n2ncc3c(N4CCOCC4)nc(-c4ccc(NC(=O)NC5CC5)cc4)nc32)CC1 | 0.259 µM (active) |  | 
14 | C#CCCCn1cc(-c2cccc3c2N[C@H](C)CC(=O)N3)cn1 |  | -3.86 | 
15 | Nc1nc(O)c(C2=C3C(=Nc4ccccc43)C(=O)NCC2)[nH]1 |  | -2.87 | 
16 | O=c1cc(NCCCN[C@@H]2CCOc3c(Br)cc(Br)cc32)[nH]c2ccsc12 |  | 1.96 | 
17 | COc1cc(NC(=O)c2cccc(-n3cc(NC(=O)Nc4cccc(C)c4)cn3)c2)cc(OC)c1OC |  |  | inactive
18 | CN[C@@H]1[C@H](O[C@H]2[C@H](O[C@@H]3[C@@H](O)[C@H](O)[C@@H](N=C(N)N)[C@H](O)[C@H]3N=C(N)N)O[C@@H](C)[C@]2(O)CO)O[C@@H](CO)[C@H](O)[C@H]1O |  | 1.43 | 
19 | CCOC(=O)c1cnc2ccc(-c3cncc(NS(=O)(=O)c4ccccc4)c3)cn12 | 4.11 µM (active) |  | 
20 | CC[C@@H](C)Nc1cc(C(=O)NC2CC3CCC(C2)N3c2ccc(C(=O)C3CC3)cn2)c(C)cc1C(N)=O (stereo not given in full) | 0.259 µM (active) |  | 

Row | Compound | Potency | max response [%] | outcome
21 | CCNC(=O)c1noc(-c2cc(Cl)c(O)cc2O)c1-c1ccc(OC)cc1 | 0.461 µM (active) |  | 
22 | Cc1nc2ccc(CN(C)c3ccc(C(=O)NC(CCC(=O)O)C(=O)O)s3)cc2c(=O)[nH]1 (stereo not given) |  |  | inactive
23 | COC(=O)Nc1cc(Nc2cc(NC3CC3)c3ncc(C#N)n3n2)c(Cl)c(N2CCN(C)CC2)c1 | 9.33 µM (active) |  | 
24 | CCOC(=O)[C@@]1(CCCCCCOc2ccc(Cl)cc2)CO1 |  | -16.7 | 
25 | O=C(Cc1cccc(OC(F)(F)F)c1)Nc1ccc(CCCCc2nnc(NC(=O)Cc3ccccn3)s2)nn1 | 0.0166 µM (active) |  | 
26 | O=C(Nc1ccc(Cl)cc1)C1CCCN(C(=O)c2cccc(-c3ccco3)c2)C1 (stereo not given) | 13 µM (active) |  | 
27 | C=C(C)Cn1c(SCC(=O)c2cccs2)nc2sc3c(c2c1=O)CCCC3 |  | -0.048 | 
28 | COc1cc(N2CCC(N3CCN(C)CC3)CC2)ccc1Nc1ncc(Cl)c(Nc2ccccc2P(C)(C)=O)n1 | 2.06 µM (active) |  | 
29 | Cc1sc2c(c1C)C(c1ccc(Cl)cc1)=N[C@H](CC(=O)NCCCCNC(=O)COc1cccc3c1C(=O)N([C@H]1CCC(=O)NC1=O)C3=O)c1nnc(C)n1-2 | 1.84 µM (active) |  | 
30 | COc1c(C)cnc(Cn2cc(C#CCC(C)(C)O)c3c(Cl)nc(N)nc32)c1C | 0.259 µM (active) |  | 
31 | Fc1ccc(-c2nc(C3CCNCC3)sc2-c2ccnc(NC3CC3)n2)cc1 |  |  | inactive
32 | COc1ccc(N(C(=O)Nc2c(C)cccc2C)c2cc(Nc3ccc(N4CCN(C)CC4)cc3)ncn2)c(OC)c1 | 2.91 µM (active) |  | 
33 | C/C1=C/CCC2=CC(OC2=O)C(C)(C)/C=C/C1=O (stereo not given) | 2.31 µM (active) |  | 
34 | CCCCNc1ncc(C(=O)NCc2ccc(-n3ccnc3)cc2)c(NC2CCC(O)CC2)n1 (stereo not given) | 13 µM (active) |  | 
35 | CCCC1(CCC)CCC2(CCN(CCCN(CC)CC)C2)CC1 | 4.11 µM (active) |  | 
36 | CC[C@@H](C)Nc1cc(C(=O)NC2CC3CC[C@@H](C2)N3c2ccc(C(=O)C3CC3)cn2)c(C)cc1C(N)=O (stereo not given in full) | 0.231 µM (active) |  | 
37 | CN1CCN(Cc2ccc(NC(=O)Cc3ccc(Oc4cc(NC(=O)C5CC5)ncn4)cc3)cc2C(F)(F)F)CC1 | 5.8 µM (active) |  | 
38 | CCc1c[nH]c2ncnc(N3CC[C@](N)(CNC(=O)c4ccc(F)cc4F)C3)c12 |  | -13.8 | 
39 | C=CC(=O)Nc1cccc(Nc2nc(Nc3ccc(NC4CN(CCF)C4)cc3OC)ncc2C(F)(F)F)c1 | 7.31 µM (active) |  | 
40 | C=C(C)C(=O)OC1CC2(C)OC(=CC2=O)C(=C)CC2OC(=O)C(=C)C12 (stereo not given) | 3.21 µM (active) |  | 
